Compound activity from PubChem.
SW480 rerep: A quantitative high throughput screen for small molecules that induce DNA re-replication in SW480 colon adenocarcinoma cells; AID 624297, 2012; SW480 DNA re-replication, Hoechst DNA content imaging, 48 h; hit rate 1.8% among 340,000; Potency, µM (top dose mostly 46.1 µM), actives largely listed as activators; also: nearly all actives have a fitted effect of over 55% in size
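Treated cells incubate 48 hr (37 C, 5% CO2), are stained 40 min with Hoechst, and nuclear fluorescence is enumerated; a rise in nuclei with high DNA signal marks re-replication.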
HT1080NT lethal: qHTS for induction of synthetic lethality in tumor cells producing 2HG: qHTS for the HT-1080-NT fibrosarcoma cell line. HT-1080-NT fibrosarcoma viability, CellTiter-Glo ATP luminescence, 48 h. hit rate 1.6% among 360,000. Potency, µM (series often up to 46.1 µM), hits mostly cytotoxic;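 also: NT is the 2HG producing partner of a matched IDH1 knockdown line; nearly all actives have a fitted effect of over 55% in size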
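Viability by CellTiter-Glo luminescence after 48 h compound exposure at 37C of HT-1080-NT cells (750/well, RPMI, 5% FBS). % activity scaled between DMSO wells and medium-only wells, then curve-fitted and categorized by curve class.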
HT1080 IDH1KD tx: qHTS for induction of synthetic lethality in tumor cells producing 2HG: qHTS for the HT-1080-IDH1KD cell line. HT-1080 IDH1 knockdown viability, ATP luminescence, 48 h. hit rate 2% among 360,000. AID 686971, 2013. Potency, µM (highest dose often 46.1 µM), usual class: cytotoxic
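Knockdown cells (IDH1KD HT-1080) received compounds 2 h after plating at 750 cells/well and were kept 48 h at 37 °C in 5% FBS RPMI. A CellTiter-Glo luminescence read gave % activity for curve fitting.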
MCF10A rereplic: A quantitative high throughput screen for small molecules that induce DNA re-replication in MCF 10a normal breast cells. MCF 10A DNA re-replication, Hoechst nuclear intensity, 48 h. hit rate 2.9% among 350,000. Potency, µM (series often up to 46.1 µM), hits mostly activators; also: nearly all actives have a fitted effect of over 50% in size
KB-3-1 cytotox: qHTS assay for MDR1-selective chemotherapeutics: Primary screen using the parental adenocarcinoma cell KB-3-1 | Potency, µM (series often up to 46.1 µM), most hits filed as cytotoxic | KB-3-1 viability, CellTiter-Glo ATP luminescence, 72 h | hit rate 1.4% among 400,000 | AID 1347075, 2019; also: nearly all actives have a fitted effect of over 60% in size
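Using CellTiter-Glo luminescence, growth of non-resistant KB-3-1 adenocarcinoma cells is assessed 72 h after pin-tool compound addition at 37 °C. Normalized responses across the concentration series yield fitted curves.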
KB-V1 cytotox: qHTS assay for MDR1-selective chemotherapeutics: Primary screen using the drug-selected MDR subline cells KB-V1; KB-V1 MDR cells viability, CellTiter-Glo, 72 h; Potency, µM (top dose mostly 46.1 µM), actives largely listed as cytotoxic; hit rate 3.4% among 400,000; also: nearly all actives have a fitted effect of over 60% in size
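Drug-selected KB-V1 cells, grown in DMEM lacking phenol red with 10% FBS, receive compound titrations; after three days at 37 degrees C, surviving cell ATP is quantified by CellTiter-Glo luminescence and responses normalized and curve-fitted.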
Each line names hits and unclear results; the compound was inactive in the other large screens. In the library only some 8% were active in any assay of this set; here they are far more common. Calls follow the shape of the dose curve; as a rule, active = well fitted curve in the direction sought with a large enough effect; inconclusive = small, poorly fitted or top-dose-only effect, or another doubt; inactive = no such curve, though single readings can be large; an effect the other way counts as inactive or inconclusive.

COc1ccc(/C=C/C(=O)NC(C)CCc2ccccc2)cc1OC (stereo not given)	SW480 rerep inconclusive
CCOc1ccc(NC(=O)Cn2nc(-c3ccncc3)ccc2=O)cc1	none (no result: SW480 rerep, HT1080NT lethal, HT1080 IDH1KD tx, MCF10A rereplic)
Cc1[nH]nc2c1C(c1cc(Br)cs1)C(C#N)=C(N)O2 (stereo not given)	SW480 rerep inconclusive, HT1080NT lethal inconclusive, HT1080 IDH1KD tx inconclusive, MCF10A rereplic inconclusive, KB-3-1 cytotox 13µM, KB-V1 cytotox 16µM
COc1cc(/C=N/NC(=O)CCn2cnc(-c3ccccc3)c2-c2ccccc2)ccc1O	HT1080NT lethal 16µM, HT1080 IDH1KD tx inconclusive, MCF10A rereplic inconclusive
C/C(=N\NC(=O)C1(C)CC1(Br)Br)c1ccc(NC(=O)C2CCC2)cc1 (stereo not given)	HT1080NT lethal inconclusive, HT1080 IDH1KD tx inconclusive, MCF10A rereplic inconclusive, KB-3-1 cytotox 20.6µM, KB-V1 cytotox inconclusive
Cc1ccccc1C1c2[nH]c3ccccc3c2C[C@H]2C(=O)N(c3ccccc3C(=O)NCCCN3CCOCC3)C(=O)N12 (stereo not given in full)	SW480 rerep inconclusive, MCF10A rereplic 12µM
COc1cc(NC(=O)c2ccc(NC(=O)N3CCSc4ncccc43)cc2)cc(OC)c1	none (no result: SW480 rerep, HT1080NT lethal, HT1080 IDH1KD tx, MCF10A rereplic)
Cc1ccc2c(c1)[C@H]1[C@H](CO2)[C@H](c2ccccc2)[C@]2(C)C(=O)Nc3cc(F)c(F)cc3C(=O)N12	SW480 rerep 23µM, HT1080NT lethal inconclusive, HT1080 IDH1KD tx inconclusive, MCF10A rereplic 5.2µM, KB-3-1 cytotox inconclusive
Cc1c(C(N)=O)c(N)c(C(=O)c2ccccc2)n1-c1ccccc1	KB-V1 cytotox 21µM
Cc1ccc(CN2C(=O)C3(c4ccccc42)N(c2cccc(C(F)(F)F)c2)C(=O)CS3(=O)=O)cc1 (stereo not given)	none (no result: SW480 rerep, HT1080NT lethal, HT1080 IDH1KD tx, MCF10A rereplic)
CCc1ccc(NC(=O)Nc2cnccn2)cc1	none
COc1cc(C(N)=O)cc(Br)c1OCc1ccccc1	KB-V1 cytotox inconclusive
O=C(Nc1ccc(-c2nc3c(ccc4ccccc43)o2)cc1)c1ccco1	SW480 rerep inconclusive, HT1080NT lethal 10µM, HT1080 IDH1KD tx 10µM, MCF10A rereplic 4.6µM
CCOc1ccc(-c2cc(C(=O)NCc3ccc(OC)cc3)c3c(-c4ccc(F)cc4)[nH]nc3n2)cc1	KB-V1 cytotox inconclusive (no result: SW480 rerep, HT1080NT lethal, HT1080 IDH1KD tx, MCF10A rereplic)
Cc1ccc(NC(=O)c2cc(S(=O)(=O)NCCc3ccccc3)ccc2F)cc1Cl	HT1080NT lethal 16µM, HT1080 IDH1KD tx 16µM
CCOC(=O)c1ccc(NC(=O)CCc2c(C)n(CC)c3cc(-c4ccccc4OC)nn3c2=O)cc1	KB-V1 cytotox inconclusive (no result: SW480 rerep, HT1080NT lethal, HT1080 IDH1KD tx, MCF10A rereplic)
COc1ccc(/C=C/C(=O)NC(=S)NCc2ccccc2)cc1OC	SW480 rerep 23µM, HT1080NT lethal inconclusive, HT1080 IDH1KD tx inconclusive
Clc1ccc2c(SCC3CO3)c3ccccc3nc2c1 (stereo not given)	SW480 rerep inconclusive, HT1080NT lethal inconclusive, HT1080 IDH1KD tx 18µM, MCF10A rereplic inconclusive, KB-3-1 cytotox inconclusive, KB-V1 cytotox 16µM
Cc1cc(C)c(NC(=O)CCS(=O)(=O)c2cc3c(cc2Cl)NC(=O)CO3)c(C)c1	none (no result: SW480 rerep, HT1080NT lethal, HT1080 IDH1KD tx, MCF10A rereplic)
CC(C)c1ccc(NC(=O)c2cc3c(=O)[nH]c4ccccc4c3n2C)cc1	KB-V1 cytotox inconclusive (no result: SW480 rerep, HT1080NT lethal, HT1080 IDH1KD tx, MCF10A rereplic)
FC(F)(F)c1nc2nc(Cl)c(Cl)nc2[nH]1	KB-3-1 cytotox inconclusive (no result: SW480 rerep, MCF10A rereplic)
CC(C)=CCC/C(C)=C/CNC(=O)C[C@H]1C[C@H](C(=O)N(C(C)C)C(C)C)[C@@]2(C)c3[nH]c4cc(-c5ccco5)ccc4c3CCN2C1=O	HT1080NT lethal inconclusive, HT1080 IDH1KD tx inconclusive, MCF10A rereplic inconclusive, KB-3-1 cytotox inconclusive, KB-V1 cytotox inconclusive
CCCCCCCCCC[n+]1ccc(/C=C/c2c(C)[nH]c3ccccc23)c2ccccc21	KB-3-1 cytotox 5.8µM, KB-V1 cytotox inconclusive (no result: SW480 rerep, HT1080NT lethal, HT1080 IDH1KD tx, MCF10A rereplic)
CC(C)CCCC(C)CCCC(C)CCCCC(C)CCCC(C)CCCC(C)C (stereo not given)	none (no result: HT1080NT lethal, HT1080 IDH1KD tx, KB-3-1 cytotox, KB-V1 cytotox)
O=C1SC(Nc2ccccc2)C(=O)N1c1ccccc1 (stereo not given)	none (no result: SW480 rerep, MCF10A rereplic, KB-3-1 cytotox, KB-V1 cytotox)
CCN(CC)C(=O)[C@H]1CC(CC(=O)NC/C=C(\C)CCC=C(C)C)C(=O)N2CCc3c([nH]c4ccc(OC)cc34)[C@]12C (stereo not given in full)	SW480 rerep inconclusive, HT1080NT lethal inconclusive, HT1080 IDH1KD tx 16.4µM, MCF10A rereplic inconclusive, KB-3-1 cytotox inconclusive, KB-V1 cytotox inconclusive
